This is a sample that favours compounds with a hit; in the whole collection about 3% have one here.
Tau fluor counter: counter-screen for tau fibril formation inhibitors; 280,000 compounds, 0.93% hits; Potency, µM (series often up to 57.7 µM), inactives show at the top dose activity change, negative = decrease; tau K18 P301L Alexa594 fluorescence, heparin fibrillization; further: potency means the concentration at half of the fitted maximal effect; nearly all actives have a fitted effect of over 55% in size
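Human K18 P301L tau (15 uM unlabeled plus 0.24 uM Alexa 594-labeled, final) in 100 mM sodium acetate pH 7 was mixed with compound and 20 uM heparin and incubated 6 hr at 37 C.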
Tau FP inhib: blocks human tau fibril formation measured by polarization | Potency, µM (highest dose often 57.7 µM), for inactives: at the highest dose activity, negative = inhibition, usual class: inhibitors | K18 P301L tau heparin fibrillization, Alexa594 FP, 6 h | 280,000 compounds, 0.39% hits; further: potency means the concentration at half of the fitted maximal effect; nearly all actives have a fitted effect of over 55% in size
Target sequence (P10636 561-689 P618L limits assumed): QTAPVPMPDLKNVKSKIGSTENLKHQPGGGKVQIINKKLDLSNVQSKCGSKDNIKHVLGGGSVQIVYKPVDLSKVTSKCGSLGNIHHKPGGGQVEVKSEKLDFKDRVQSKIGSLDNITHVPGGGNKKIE
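Human K18 P301L fragment (15 uM unlabeled plus 0.24 uM Alexa 594-labeled) in 100 mM sodium acetate pH 7 with compound, aggregation induced by 20 uM heparin for 6 hr at 37 C. ThT (30 uM) added for 1 hr, then Alexa 594 FP read.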
Coupling enz: inhibits coupling enzyme system, counter-screen for aldolase hits. activity change, negative = inhibition, % at 58.2 µM, hits read low. coupling enzyme system counterscreen, AmpLite Red fluorescence. 290,000 compounds, 0.67% hits; in the data active means activity change below about -30%
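Counterscreen of the coupled detection system alone, without aldolase: glyceraldehyde-3-phosphate coupling enzymes plus AmpLite Red readout. Compounds at 57.5 uM final, 10 min RT preincubation, 20 min RT reaction, fluorescence 525/598 nm.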
KDM4E inh: inhibitors of human JMJD2E histone demethylase. B2RXH2. JMJD2E catalytic domain, FDH-coupled NADH fluorescence (FDH is formaldehyde dehydrogenase). Potency, µM (highest dose often 57.1 µM), for the others: top-dose activity change, negative = inhibition, actives largely listed as inhibitors. 230,000 compounds, 1.6% hits. AID 2147; active means well fitted inhibition curve with a large enough effect, not every such curve was filed as active; inconclusive means small, poorly fitted or top-dose-only effect, or another doubt; inactive means no such curve, though single readings can be large or run the other way;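 further: potency means the concentration at half of the fitted maximal effect; 0% = wells with enzyme and -100% = buffer wells without enzyme; nearly all actives have a fitted effect of over 50% in size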
Target sequence (B2RXH2 1-337 limits assumed): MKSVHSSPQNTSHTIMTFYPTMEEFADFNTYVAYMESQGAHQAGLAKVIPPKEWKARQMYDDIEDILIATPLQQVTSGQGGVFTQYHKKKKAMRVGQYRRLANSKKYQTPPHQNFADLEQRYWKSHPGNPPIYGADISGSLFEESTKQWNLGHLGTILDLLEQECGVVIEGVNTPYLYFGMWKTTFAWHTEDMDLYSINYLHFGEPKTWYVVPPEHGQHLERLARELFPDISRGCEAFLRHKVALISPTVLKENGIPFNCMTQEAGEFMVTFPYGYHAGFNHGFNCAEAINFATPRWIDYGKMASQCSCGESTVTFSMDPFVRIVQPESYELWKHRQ
Tau fibril ThT: inhibitors of human tau fibril formation, thioflavin T binding. P10636. recombinant tau K18 P301L (four-repeat tau fragment), heparin-induced fibrillization, ThT fluorescence. Potency, µM (series often up to 57.4 µM), for inactives: at the top dose activity, negative = inhibition, most hits filed as inhibitors. 270,000 compounds, 2.1% hits; further: potency means the concentration at half of the fitted maximal effect; nearly all actives have a fitted effect of over 55% in size
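Heparin-induced fibrillization of the P301L-mutant K18 repeat-domain fragment of human tau was followed by ThT binding in quantitative high-throughput format.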
Starred values were filed as active, the others as inactive; ? = inconclusive; / = no result shown; [ ] = another dose, or the depositor's remark. Unless noted, the call rests on the fitted dose curve; in most records, active means well fitted curve in the direction sought with a large enough effect; inconclusive means small, poorly fitted or top-dose-only effect, or another doubt; inactive means no such curve, though single readings can be large; an effect the other way counts as inactive or inconclusive. Unless noted, on the % scale 0 is the no-effect control and ±100 the full control effect.

SMILES	Tau fluor counter	Tau FP inhib	Coupling enz	KDM4E inh	Tau fibril ThT
Cc1ccc(CNC(=O)c2ccc3c(c2)nc2n3CCCC2)cc1	-3.0%	-0.1%	/	/	3.7%
CCCCNS(=O)(=O)c1ccc2nc(SCC(=O)Nc3ccccc3Cl)[nH]c2c1	?	25.1µM*	1.6	-8.0%	2.2%
COc1ccccc1/C=C/c1nc(C#N)c(NCCc2ccccc2)o1	3.55µM*[quencher]	?	/	/	?
Cn1c(=O)c(N)c2c3c(c(Br)ccc31)C(=O)c1ccccc1-2	?	-12.8%	-1.0	25.1µM*	14.1µM*
COc1cc([N+](=O)[O-])cc(/C=N/NC(=O)c2cncc(Br)c2)c1O	-15.7%	4.2%	7.8	14.1µM*	12.6µM*
CCc1ccc(NC(=O)CSc2nc3ccsc3c(=O)n2C(C)CC)cc1 (configuration not stated)	-17.7%	-13.8%	/	/	-3.0%
COc1cc(/C=C(\C#N)c2nc3ccc(C)cc3[nH]2)cc([N+](=O)[O-])c1O	8.91µM*[quencher]	-0.7%	-8.0	-0.1%	2µM*
Cc1ccc(NS(=O)(=O)c2ccccc2)c2c1CC(C)(C)O2	-0.8%	-1.7%	-46.1*	-1.7%	4.2%
C=C(C)C(=O)OC1(C(F)(F)F)Oc2cc(C)ccc2NC1=O (configuration not stated)	-20.7%	?	1.2	-1.2%	15.8µM*
S=C(NCCc1ccccc1)Nc1ccc(Cl)cc1	?	?	2.0	4.3%	-6.3%
O=C(N/N=C/c1cccc(OCc2ccccc2)c1)c1cccs1	25.1µM*[quencher]	?	0.6	-12.0%	?
CC1CCCN(S(=O)(=O)Cc2ccc(Cl)cc2)C1 (configuration not stated)	-8.4%	-5.3%	2.9	2.2%	-4.2%
N#C/C(=C\c1ccc(O)c(O)c1)C(=O)NCCc1ccccc1	?	11.6%	/	14.1µM*	?
COc1ccc(OC)c(C2=C/C(=C/c3ccccn3)C(=O)O2)c1	-16.8%	5.7%	1.7	25.1µM*	?
O=C1[C@@H]2[C@H]3[C@H](O)[C@H](O)C/C(=N/OC[C@@H](O)COCc4ccco4)[C@H]3CC[C@H]2C(=O)N1c1ccc(F)cc1F	-1.6%[11.6 µM]	-1.4%[11.6 µM]	-30.4*	/	-6.8%[11.5 µM]
Cc1nnc(C)c2c(C)n(-c3ccccc3)c(C)c12	/	/	1.3	/	/
CCN(c1ccccc1)S(=O)(=O)c1ccc(Cl)c(NC(=O)COC(=O)c2cc(O)c3ccccc3c2O)c1	8.91µM*[quencher]	?	-30.7*	8.91µM*	11.2µM*
CC1=C(C(=O)Nc2ccc(F)cc2F)C2(CCCCCC2)OC1=O	-13.2%	-7.1%	/	/	-3.5%
CCOc1ccccc1Nc1nc(-c2sc(NC(=O)c3ccc([N+](=O)[O-])cc3)nc2C)cs1	7.94µM*[quencher]	?	-0.7	5.6%	3.55µM*
Cc1nc2sc(C)c(C)n2c(=O)c1S(=O)(=O)N1CCN(c2ccccc2F)CC1	-8.2%	4.3%	/	/	?
CC(C)Oc1ccc(C(=O)NCC(c2ccc(N(C)C)cc2)N2CCc3ccccc32)cc1 (configuration not stated)	?	-1.4%	/	/	?
CCOC(=O)c1ccc(OCC2c3cc(OC)c(OC)cc3CCN2C(=O)Cc2ccc(OC)c(OC)c2)cc1 (configuration not stated)	-12.4%	4.5%	/	/	-14.6%
Nc1ccccc1Oc1ccccc1	/	/	0.6	/	/
NCC(O)c1ccc(O)c(O)c1 (configuration not stated)	-13.9%	?	/	12.6µM*	?
CCCCCCCc1cc2c(cn1)=C(OC)C(C)(OC(C)=O)C(=O)C=2Cl (configuration not stated)	-8.0%	5.5%	1.0	-4.0%	-9.2%
COc1cccc([C@@H]2Oc3ccc(Br)cc3C[C@H]2OC(=O)NS(=O)(=O)c2ccc(C)cc2)c1	-24.3%	?	-0.7	-9.5%	-8.6%
O=C1Nc2ccc(Br)cc2/C1=C/C(=O)c1ccc2c(c1)OCO2	?	11.8%	-1.7	-4.6%	25.1µM*
CCc1ccc(NC(=O)c2oc3c(c2C)-c2[nH]ncc2CC3)cc1	-15.9%	13.3%	/	/	?
CC(=O)C1=C(c2ccccc2)NC(=S)NC1c1ccc(O)c(O)c1 (configuration not stated)	-18.4%	0.5%	-7.2	22.4µM*	-17.6%
CC(C)[C@@H](N)C(=O)O	2.7%	4.9%	0.5	/	2.8%

From PubChem
